Columns and labels:
Assay type in all cases: functional
[1] = biological target: Solute carrier family 2, facilitated glucose transporter member 1 (Homo sapiens) (UniProt P11166); experiment: ST_JUDE_LEISH: Cytotoxicity at 2uM final concentration against transgenic Leishmania Mexicana promastigotes LmGLUT1 that are glucose transport deficient and complemented with the human glucose transporter GLUT1. Activity is measured by DNA content using SYBR green in vitro
[2] = biological target: Hexose transporter 1 (Plasmodium falciparum) (UniProt O97467); experiment: ST_JUDE_LEISH: Cytotoxicity at 2uM final concentration against transgenic Leishmania Mexicana promastigotes LmPfHT that are glucose transport deficient and complemented with the Plasmodium falciparum hexose transporter. Activity is measured by DNA content using SYBR green in vitro
[3] = biological target: Glucose transporter (Leishmania mexicana) (UniProt O61059); experiment: ST_JUDE_LEISH: Cytotoxicity at 2uM final concentration against transgenic Leishmania Mexicana promastigotes LmGT2 that are glucose transport deficient and complemented with the L. Mexicana glucose transporter 2. Activity is measured by DNA content using SYBR green in vitro

Sequence of Solute carrier family 2, facilitated glucose transporter member 1 (Homo sapiens) (P11166 whole entry): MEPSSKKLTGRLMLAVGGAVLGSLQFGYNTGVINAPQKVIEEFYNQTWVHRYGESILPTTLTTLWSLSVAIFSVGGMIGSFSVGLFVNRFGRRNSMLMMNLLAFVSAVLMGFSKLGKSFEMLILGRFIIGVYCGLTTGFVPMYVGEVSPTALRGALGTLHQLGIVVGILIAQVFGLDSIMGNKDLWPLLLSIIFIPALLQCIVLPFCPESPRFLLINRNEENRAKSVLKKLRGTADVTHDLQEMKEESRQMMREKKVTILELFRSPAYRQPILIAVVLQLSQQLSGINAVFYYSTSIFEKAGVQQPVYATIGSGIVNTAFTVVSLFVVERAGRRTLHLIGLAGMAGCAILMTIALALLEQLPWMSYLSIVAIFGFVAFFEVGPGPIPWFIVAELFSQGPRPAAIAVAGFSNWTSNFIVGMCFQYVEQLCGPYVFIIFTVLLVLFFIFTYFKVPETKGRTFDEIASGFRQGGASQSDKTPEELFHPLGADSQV

Row | SMILES | inhibition [1] [%] | inhibition [2] [%] | inhibition [3] [%]
1 | Cc1[nH]c(C)c(-c2ccc(OCc3ccc(F)cc3)nc2)c(=O)c1Br | 2.71 | 2.42 | 0.74
2 | O=C(NCc1ccc(Cl)cc1)c1ccc(CN2CCCN(Cc3cccc(O)c3)CC2)cc1 | 0.86 | 0.62 | 2.04
3 | Cc1ccc(/C=C2/SC(=Nc3ccccc3)NC2=O)c(C)c1 | 13.2 | 12.1 | 7.9
4 | CC(C)N1CCN(C(=O)c2ccc(CNCCCN3CCN(c4ccccc4C(F)(F)F)CC3)s2)CC1 | -4.83 | 0.84 | 4.26
5 | O=C(Nc1ccc(C(=O)OCC2CCCCC2)cc1)N[C@@H](Cc1ccc(O)cc1)C(=O)NC1CCN(Cc2ccc(O)cc2)C1 (stereo partly specified) | 3.7 | 2.04 | 3.42
6 | Cc1ccc(Nc2nc(C)cc(NC3CCN(C)CC3)n2)cc1 | 1.14 | 3.12 | 5.43
7 | c1ccc2c(NCCCCCCCCCNc3ccnc4ccccc34)ccnc2c1 | -0.85 | 4.91 | 8.19
8 | CSc1cccc(Nc2nc3ccc(S(=O)(=O)NCC(C)C)cc3n2C(C)C(C)C)c1 (stereo unspecified) | 2.75 | 4.12 | 2.98
9 | CC(C)c1ccc(NC(=O)c2cccc(CN3CCCN(Cc4cccc(O)c4)CC3)c2)cc1 | 15.4 | 12 | 7.67
10 | Cc1ccccc1C1CCN(C2CCC(NC(=O)/C=C/c3ccc(F)cc3)CC2)CC1 (stereo unspecified) | -1.42 | -0.14 | 0.53
11 | C=CCN1C(=O)C(=Cc2cc(Br)ccc2O)SC1=Nc1ccccc1 | 8.65 | 6.8 | 14.5
12 | O=[N+]([O-])c1cccc(CNCC2CCN(Cc3ccc4ccccc4c3)CC2)c1 | 16.5 | 3.55 | 2.23
13 | COc1ccc(N2CCN(CCCCNC(=O)c3ccc(NC(=O)c4ccc(Cl)cc4)cc3)CC2)c(C)c1 | 10.4 | 8.02 | 9.07
14 | CCCCCC(C)NC[C@@H](O)[C@H](Cc1ccccc1)NC(=O)c1cc(NCC)cc(N2CCCCS2(=O)=O)c1 (stereo partly specified) | -0.71 | 1.3 | 0.36
15 | O=C(NCc1ccccc1)C1Cc2c([nH]c3ccc(Br)cc23)C2(CCN(Cc3ccccc3)CC2)N1 (stereo unspecified) | 2.61 | 3.23 | 1.63
16 | N=C(N)NC(=O)Nc1cc(F)c(Cl)c(Br)c1 | 3.49 | 4.05 | -2.83
17 | Cc1cccc(CNc2nccc3[nH]c4ccccc4c23)c1 | 4.82 | 4.77 | 1.28
18 | O=C(Nc1ccc(N2CCNCC2)cc1)c1ccn2ncc(-c3cccc(Cl)c3)c2n1 | 84.8 | 83.9 | 54.3
19 | COc1cccc(CCNc2nc(NCc3ccccc3)c3cc(OC)c(OC)cc3n2)c1 | 7.51 | 5.93 | 1.86
20 | c1ccc(COc2ccc(Nc3ncnc4cnc(-c5ccc(CN6CCCCC6)o5)cc34)cc2)cc1 | 1.44 | 1.73 | 2.99
21 | CCC(O)c1ccc(Br)cc1NC(=O)c1cccc(Cl)c1 (stereo unspecified) | -1.21 | 1.01 | -0.55
22 | CN(C)Cc1c(O)ccc2oc(Cc3ccccc3)cc12 | -1.64 | -1.55 | -0.96
23 | Cc1nc(-c2ccc(-c3ccc(NC(=O)c4coc5ccc(N6CC(C)N(C)C(C)C6)cc45)cc3)c(C)c2)no1 (stereo unspecified) | -0.52 | 0.17 | 3.28
24 | CCCNC(=O)C1Cc2c([nH]c3ccc(Br)cc23)C2(CCN(CCc3ccccc3)CC2)N1 (stereo unspecified) | -1.4 | 0.12 | 1.33

Row | SMILES | inhibition [1] [%] | inhibition [2] [%] | inhibition [3] [%]
25 | FC(F)(F)Oc1cccc(CNc2noc(-c3sccc3Br)n2)c1 | 2.52 | 2.93 | 0.8
26 | O=S(=O)(c1ccccc1OC(F)(F)F)C1CC2CCC(C1)N2S(=O)(=O)c1cccc(C(F)(F)F)c1 (stereo unspecified) | 0.7 | -0.63 | 0.73
27 | COc1ccc(CNc2ccnc3cc(OC)ccc23)cc1 | -1.06 | 12.2 | 3.66
28 | O=S(=O)(c1cccc(F)c1)c1ccc(Nc2ncnc3cc(Br)sc23)cc1Cl | 3.23 | 2.8 | -1.17
29 | CCCCCCCCCCS(=O)(=O)N[C@H](COCc1cccc(Oc2ccccc2)c1)COP(=O)(O)OC | 0.47 | 0.77 | -1.2
30 | Cc1cccc(Oc2cccc3[nH]nc(N)c23)c1 | 3.75 | 3.96 | 3.98
31 | CNC(=O)c1cnc(Nc2ccc(N3CCN(C)CC3)cc2)nc1Nc1cccc([N+](=O)[O-])c1 | 2.86 | -0.17 | 1.22
32 | CCNc1cc(C(=O)N[C@@H](Cc2ccccc2)[C@H](O)CNC2CCC(C)(C)CC2)cc(N2CCCCS2(=O)=O)c1 | 3.16 | 1.73 | 1.22
33 | CCOc1ccc(C(C)NC(=O)Cc2ccccc2F)cc1OCC (stereo unspecified) | 3.49 | 2.75 | -0.15
34 | N=C(N)NN=Cc1ccc2ccc3ccccc3c2c1 | 5.52 | 7.75 | 4.14
35 | OCCN1CCN(Cc2ccc(-c3ccc(-c4nc5ccccc5[nH]4)cc3)cc2)CC1 | 12.1 | 9.51 | 7.18
36 | COc1ccc(-c2c(-c3ccc(OCc4ccccc4)cc3O)n[nH]c2C(F)(F)F)cc1 | 3.36 | 1.26 | 1.92
37 | O=C(Nc1cccc(CN2CCN(Cc3ccc(O)cc3)CC2)c1)c1cccc(C(F)(F)F)c1 | 6.03 | 6.51 | 4.56
38 | NCc1ccc(Nc2nccc(Nc3ccc(-c4ccccc4)cc3)n2)cc1 | 2.28 | 4.91 | 0.24
39 | O=C(c1cccc(-c2noc(C(F)(F)F)n2)c1)N1CCN(C(=O)c2ccc3cc[nH]c3c2)CC1 | -0.84 | -0.23 | -1.68
40 | COc1cc(CCNC(=O)Cc2ccc3ccccc3c2)ccc1OCc1ccccc1 | 1.9 | 1.88 | 0.92
41 | O=C(NCCCCCN1CCC(c2c[nH]c3ccccc23)CC1)c1ccc(-c2ccccc2)nc1 | 2.41 | 2.42 | 2.97
42 | CN(C)CCOc1ccc(NC(=O)Nc2ccnc3c(Br)cccc23)cc1Cl | 0.71 | 0.76 | -0.85
43 | CC(=O)Nc1ccc(CN2CCC(NC(=O)c3cc(-c4ccc(N(C)C)cc4)cs3)C2)cc1 (stereo unspecified) | 1.62 | 3.72 | 4.39
44 | CCc1cc2c3c(N)nc(N)nc3ccc2n1C(C)(C)C | 96 | 94.4 | 78.4
45 | CN(C)CCC1CCN(CCS(=O)(=O)c2cccc(Nc3ccc(-c4cccc(F)c4)cn3)c2)CC1 | -0.27 | 3.28 | 3.78
46 | COc1ccc(C(C(=O)NC2CCN(C[C@H](O)c3ccnc4ccc(OC)cc34)CC2)N2CCN(c3ccc([N+](=O)[O-])cc3)CC2)cc1 (stereo partly specified) | 2.67 | 1.79 | 2.85
47 | O=C(NCCCN1CCC(NC(=O)c2ccc(-c3cccnc3)cc2)CC1)c1ccc(Cl)c(Cl)c1 | 2.51 | 1.38 | 1.63
